Laboratory results taken from PubChem BioAssay AID2061306 (National Center for Advancing Translational Sciences (NCATS), 2025).
Results filed as inconclusive are left out. Activity calls are given as the source filed them. Calls come from the whole dose curve; as a rule, active = well fitted inhibition curve with a large enough effect; inconclusive = small, poorly fitted or top-dose-only effect; inactive = flat fitted curve, though single readings scatter.

Assay: Identification of antibody-drug conjugate (ADC) payloads which are substrates of ATP-binding cassette drug efflux transporters: ABCB1-HEK293-pcDNA cell line
Settings: HEK293 empty-vector (pcDNA) control viability, CellTiter-Glo, 48 h
Source text: Antibody-drug conjugates (ADCs) feature an antibody recognizing a specific protein joined to a potent toxic payload. Numerous antibody-drug conjugates have received FDA approval; however, clinical resistance arises. Resistance mechanisms include decreased expression or mutation of the antibody target, impaired payload release, or increased expression of ATP-binding cassette (ABC) efflux transporters associated with multidrug resistance. We therefore sought to characterize the interaction of ABC multidrug transporters with ADC payloads. We performed a high-throughput screen with 27 common ADC payloads using cells lines expressing ABC transporters P-glycoprotein (P-gp, encoded by ABCB1) or ABCG2 (encoded by ABCG2). Confirmatory assays were also performed using cells transfected to express P-gp, ABCG2, or MRP1 (encoded by ABCC1). Several commonly used ADC payloads were substrates of P-gp, including calicheamicin gamma1, monomethyl auristatin E, DM1, and DM4. All the pyrrolobenzodiazepines tested - SJG136, SGD-1882, SG2057, and SG3199 - were substrates of P-gp, ABCG2, and MRP1. […] These findings highlight the risk of transporter-mediated resistance with certain ADC payloads and underscore the importance of selecting payloads that evade ABC transporter recognition in future ADC development.
HEK-293 cells were transfected with empty vector (pcDNA) or vector containing the human ABCB1 (MDR-19), ABCG2 (R-5), or ABCC1 gene (MRP1) and were maintained in EMEM with 2 mg/mL G418 added to maintain transporter expression. The HeLa derivative KB-3-1 and the P-gp overexpressing KB-8-5-11 subline were maintained in DMEM; KB-8-5-11 additionally received 100 ng/mL colchicine. H460 parental cells were obtained from the Division of Cancer Treatment and Diagnosis Tumor Repository, National Cancer Institute at Frederick, MD and were cultured in RPMI. The ABCG2 expressing subline H460 MX20 was generated by selecting H460 cells in 20 nM mitoxantrone. Media in all cases was supplemented with 10% FBS and 1% penicillin-streptomycin. We explored 27 common ADC payloads, in two orthogonal, paired cell line sets-a drug selected and transfected set for each transporter--to identify substrates of the ABC transporters P-gp and ABCG2. Compounds were sourced from Levena Biopharma (San Diego, CA), Selleck Chem (Houston, TX), ChemieTek (Indianapolis, IN), or Microsource Discovery Systems (Gaylordsville, CT). Screening was performed as previously described. Briefly, cells were plated at a density of 500 cells/well in 1536 well plates with compounds added using a 1536-head pin tool (Kalypsys, San Diego CA). Cells were incubated with cytotoxic drugs and processed with CellTiter Glo reagent (Promega, Madison, WI) to determine viability after 48 hours. […]

SMILES | Potency
CC[C@@]1(O)C(=O)OCc2c1cc1n(c2=O)Cc2cc3ccccc3nc2-1 | 11.8 nM (active)
CC[C@H](C)[C@H](NC(=O)[C@H]1CCCCN1C)C(=O)N(C)[C@H](C[C@@H](OC(C)=O)c1nc(C(=O)N[C@@H](Cc2ccccc2)C[C@H](C)C(=O)O)cs1)C(C)C | 1.3 nM (active)
COc1cccc2c1C(=O)c1c(O)c3c(c(O)c1C2=O)C[C@@](O)(C(=O)CO)CC3OC1CC(N2CCOC(OC)C2)C(O)C(C)O1 (some centres undefined) | 1.7 nM (active)
COc1cc2cc(C(=O)N3C[C@@H](CCl)c4c3cc(O)c3ccccc43)[nH]c2c(OC)c1OC | 1.5 nM (active)
